SENP6 block – blocks the human protease SENP6. Q9GZR1. Recombinant SENP6 catalytic domain, aminoluciferin luminescence. inhibition, % at 10 µM. actives 1.8% (n = 330,000). AID 2599;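 active = inhibition above about 50% at the single tested dose, limit read from the data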;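 also: plate controls were DMSO wells with enzyme for no effect and DMSO wells lacking enzyme for full effect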
Target sequence (Q9GZR1 628-1112 limits assumed): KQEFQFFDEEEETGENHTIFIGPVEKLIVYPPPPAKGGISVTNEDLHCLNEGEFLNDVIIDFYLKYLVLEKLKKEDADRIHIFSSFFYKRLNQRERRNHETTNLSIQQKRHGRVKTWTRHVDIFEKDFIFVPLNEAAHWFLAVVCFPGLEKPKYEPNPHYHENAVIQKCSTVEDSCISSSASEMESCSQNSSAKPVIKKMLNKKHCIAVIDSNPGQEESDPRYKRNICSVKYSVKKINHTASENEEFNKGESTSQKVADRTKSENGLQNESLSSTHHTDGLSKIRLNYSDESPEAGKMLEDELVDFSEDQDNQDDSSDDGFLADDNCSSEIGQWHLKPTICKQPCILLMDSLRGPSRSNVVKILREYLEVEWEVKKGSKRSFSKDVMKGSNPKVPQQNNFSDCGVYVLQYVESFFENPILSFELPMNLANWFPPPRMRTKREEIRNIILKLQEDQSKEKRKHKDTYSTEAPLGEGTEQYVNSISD
SENP8 block-1 – blocks human SENP8 cleavage of Nedd8 substrate | Q96LD8 | recombinant SENP8, Nedd8 substrate fluorescence | inhibition, % at 20 µM | actives 0.64% (n = 360,000); in the data active = inhibition mostly above about 40%, no sharp cut-off; inactive = mostly below about 27%
HSP90 refold inh – inhibitors of HSP90 luciferase refolding in rabbit reticulocyte lysate | AID 1789 | actives 0.91% (n = 290,000) | luciferase refolding luminescence, 3 h | inhibition, % at 5.6 µM;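 active = inhibition above the screen-wide mean plus 3 SD, computed separately per campaign, cut at about 16% in these data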;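 also: 0% = DMSO wells and 100% = 60 µM geldanamycin wells; inhibitors lower the luminescence because luciferase stays unfolded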
SENP7 block – SENP7 protease inhibition; Q9BQF6; recombinant SENP7, Z-RLRGG-aminoluciferin luminescence, 40 min; inhibition, % at 5 µM; actives 1.5% (n = 330,000); AID 434973;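 active = inhibition above about 50% at the single test dose, limit read from the data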;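 also: plate controls were DMSO with enzyme for no effect and no enzyme buffer wells for full effect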
Platelet DG rel – platelet dense granule release activity; human platelet-rich plasma, SFLLRN dense granule ATP release, luminescence; inhibition, %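 (compounds screened at 7.5 µM in platelet-rich plasma)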; actives 0.22% (n = 300,000); AID 1663;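 active = mean replicate score, as percent of positive control, at or above 50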
SENP8 block-2 – SENP8 protease inhibition | inhibition, % at 10 µM | Q96LD8 | purified SENP8, Z-RLRGG-aminoluciferin cleavage, luminescence | actives 1.2% (n = 330,000); in the data active = inhibition above about 50%
HSP90 confirm – HSP90 inhibition, confirmation assay | shares compounds with HSP90 refold inh | rabbit reticulocyte lysate, luciferase refolding luminescence, 3 h | inhibition, % at 5.9 µM | actives 64% (n = 2,300) | AID 1846; in the data active = inhibition above about 18%;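 also: 0% = vehicle wells and 100% = reference inhibitor wells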
luciferase ctr – counter-screen for HSP90 inhibitors: inhibitors of firefly luciferase. shares compounds with HSP90 refold inh. purified native firefly luciferase, luminescence. inhibition, % at 5.9 µM. actives 48% (n = 2,300);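 active = inhibition above the mean inhibition of all tested sample wells plus 3 SD, cut at about 10% in these data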;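 also: 0% = DMSO with luciferase and 100% = wells lacking luciferase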
SENP8 confirm – human SENP8 inhibition, confirmed | shares compounds with SENP7 block | Recombinant SENP8, Z-RLRGG-aminoluciferin luminescence, 60 min | inhibition, % at 12.5 µM | actives 40% (n = 6,200);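 active = mean inhibition across replicates above about 50%, limit read from the data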
SENP6 conf – confirmation of human SENP6 protease inhibitors | shares compounds with SENP7 block | recombinant SENP6, Z-RLRGG-aminoluciferin luminescence | inhibition, % at 12.5 µM | actives 58% (n = 6,200) | AID 488915
SENP7 conf – human SENP7 inhibition, confirmed; shares compounds with SENP7 block; recombinant SENP7, Z-RLRGG-aminoluciferin luminescence, 40 min; AID 488917; actives 69% (n = 6,200); inhibition, % at 12.5 µM
Casp3 select – selectivity test for SENP inhibitors: human caspase-3 inhibition; actives 60% (n = 6,200); shares compounds with SENP7 block; inhibition, % at 12.5 µM; purified caspase-3, Z-DEVD-aminoluciferin luminescence, 60 min;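 active = mean inhibition above about 50%, limit read from the data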;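 also: plate controls were enzyme with DMSO for no effect and wells without caspase-3 for full effect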
SENP luc ctr – interferes with luciferase luminescence in SENP counter-screen; AID 488919; actives 39% (n = 6,200); shares compounds with SENP7 block; Pre-incubated SENP8/Z-RLRGG-aminoluciferin, luciferase luminescence interference; inhibition, % at 12.5 µM;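 active = mean inhibition above about 50% when retested at one dose, limit read from the data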;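 also: plate controls were DMSO wells with completed reaction for no effect and substrate without enzyme for full effect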
* hit, by the source's call; x = no result given. The list is not random: actives were taken first. Their share in the collection is about 2.8%.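 The calls were made as follows, unless noted: active = mean inhibition above about 50% in the one-dose retest (limit read from the data); inactive = the rest.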

SMILES	SENP6 block	SENP8 block-1	HSP90 refold inh	SENP7 block	Platelet DG rel	SENP8 block-2	HSP90 confirm	luciferase ctr	SENP8 confirm	SENP6 conf	SENP7 conf	Casp3 select	SENP luc ctr
CCCCCC(=O)N1C[C@H](n2cc(C3CC3)nn2)[C@@H](O)C[C@@H]1c1ccccc1	x	-5	x	x	x	x	x	x	x	x	x	x	x
Cc1ccc(SC/C(O)=C(\C#N)c2nc3ccccc3s2)cc1	71*	29	3	0	-3	25	x	x	6	22	13	16	8
Cc1csc(NC(=O)c2ccc(N3CCCC3=O)cc2)n1	77*	-19	42*	79*	44	63*	77*	68*	18	23	63*	85*	37
COc1cc(/C=N/O)ccc1OCc1ccc(C(=O)O)cc1	97*	15	76*	100*	7	96*	85*	80*	97*	100*	104*	98*	99*
O=C(O)c1ccc(-c2nnc(-c3ccccc3)o2)cc1	99*	21	58*	98*	40	95*	58*	14*	3	97*	101*	96*	81*
COc1ccnc2c1c(=O)n(Cc1ccc(Cl)cc1Cl)c(=O)n2C	-3	-11	1	2	-35	3	x	x	x	x	x	x	x
CC(C)(CC1(C)NC(=O)NC1=O)OCc1ccccc1 (stereo unspecified)	x	3	x	x	x	x	x	x	x	x	x	x	x
CCCNC(=O)c1ccc(-c2nc3ccccc3s2)s1	89*	-420	22*	87*	12	84*	68*	60*	8	86*	99*	55*	25
Cc1cc(NCCCn2ccnc2)n2ncc(-c3ccccc3)c2n1	67*	-491	34*	55*	x	39	62*	56*	53*	52*	82*	60*	46
COCCCNC(=O)c1ccc2nc([C@@H]3O[C@H](CO)[C@H](O)[C@H](O)[C@H]3O)[nH]c2c1	x	15	x	x	x	x	x	x	x	x	x	x	x
O=C(Nc1ccc(NC(=O)c2ccc(Cl)cc2Cl)cc1)c1ccc2c(c1)OCO2	-11	-64	4	-7	2	-1	x	x	x	x	x	x	x
CN(C)c1ccc(N=Nc2nc3ccccc3n2C)cc1	100*	50*	21*	100*	182*	97*	19*	93*	95*	101*	103*	89*	36
Cc1cc(C(=O)N2CCN(S(=O)(=O)c3ccc(C)c(C)c3)CC2)no1	-8	13	x	0	x	3	x	x	x	x	x	x	x
CCOc1ccc(OCc2ccc(C(=O)O)o2)cc1	97*	8	90*	96*	1	94*	92*	60*	96*	99*	102*	80*	97*
O=C(Nc1cccc(C(=O)O)c1)Nc1ccc2c(c1)OCO2	96*	4	86*	100*	11	92*	96*	91*	97*	97*	101*	93*	96*
CCSc1nnc(NC(=O)c2cccs2)s1	-2	-41	-1	2	17	-17	x	x	x	x	x	x	x
Cc1ccc2c(c1)COc1c3ccc(C(=O)O)cc3nn1-2	95*	-68	96*	100*	16	95*	94*	79*	96*	96*	101*	97*	95*
COc1ccccc1-n1c(SCC(=O)NC2CCS(=O)(=O)C2)nc2cc([N+](=O)[O-])ccc21 (stereo unspecified)	-6	20	-5	9	10	3	x	x	x	x	x	x	x
CC(C)(C)C(=O)Nc1ccc(N=Nc2ccccc2)cc1	-1	29	71*	64*	9	41	79*	74*	40	61*	91*	59*	28
CCCCCN1C=CC=C/C1=C\C=C(C#N)C#N	-8	36	3	-3	6	-4	x	x	x	x	x	x	x
Cc1ccccc1N/N=C/c1c(C)nc2ccccn12	-10	-180	0	1	6	1	x	x	x	x	x	x	x
Cc1[nH][nH]c(=O)c1C(c1ccc(-c2ccc(C(=O)O)cc2)o1)c1c(C)[nH][nH]c1=O	x	5	4	x	x	x	x	x	x	x	x	x	x
Cc1ccc(C(=O)NCCc2ccccc2)cc1	53*	3	62*	54*	11	23	78*	74*	39	36	77*	79*	58*
CN(C)c1ccc(/C=C(\C#N)c2ccccn2)cc1	96*	4	66*	99*	33	96*	84*	78*	98*	99*	102*	97*	72*
O=C(NCCc1ccccc1)c1ccc2c(c1)OCCO2	72*	6	85*	80*	10	46	97*	89*	73*	70*	89*	87*	75*
SMILES	SENP6 block	SENP8 block-1	HSP90 refold inh	SENP7 block	Platelet DG rel	SENP8 block-2	HSP90 confirm	luciferase ctr	SENP8 confirm	SENP6 conf	SENP7 conf	Casp3 select	SENP luc ctr
O=C(Nc1nc(-c2ccc3c(c2)OCCO3)cs1)c1ccco1	86*	-51	18*	89*	7	83*	20*	9.9*	86*	86*	97*	75*	90*
CCOC(=O)C1CCCN(C/C=C/c2ccccc2)C1 (stereo unspecified)	-3	9	-2	-5	0	-5	x	x	x	x	x	x	x
COC(=O)[C@@]12C[C@@H](CC(=O)N3CCN(C(=O)c4ccco4)CC3)C(=O)N(Cc3ccccc3)C1=CCC(C)(C)C2	x	12	x	x	x	x	x	x	x	x	x	x	x
Cc1ccc(-n2nnc(-c3nccs3)n2)cc1	94*	14	76*	98*	34	94*	85*	81*	97*	97*	101*	97*	94*
Cc1cc(C(=O)COC(=O)c2n[nH]c3ccccc23)c(C)n1CC1CCCO1 (stereo unspecified)	86*	21	52*	13	7	87*	55*	54*	47	92*	99*	90*	77*
Cc1cc(C(=O)COC(=O)C2COc3ccccc3O2)c(C)n1CC1CCCO1 (stereo unspecified)	-19	2	9	4	7	-3	x	x	x	x	x	x	x
O=C(N/N=C/c1ccc2c(c1)OCO2)c1ccccn1	80*	-87	28*	92*	20	70*	57*	36*	4	68*	90*	85*	33
